# From PubChem BioAssay (EPA / NIEHS)
# Records with an inconclusive call do not appear. Calls of active or inactive are those of the source. The calls were made as follows, unless noted: active = hit-call score of the fitted dose curve at least 0.9, where 1 is the maximum; inconclusive = response in the unintended direction; inactive = score below 0.9.
# Experiments:
# [1] = read-out: Cytochrome P450 3A4 (Homo sapiens) (UniProt P08684); assay: CLD_CYP3A4_48hr: CellzDirect (CLD) Gene Expression Assay for xenobiotic metabolism (CYP3A4) at 48 hours (AID 2283698)
# In short: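 CYP3A4 induction read by qNPA chemiluminescence after 48 h, with fresh dosing solutions on consecutive days, in cultured human hepatocytes (two donors). Vehicle 0.2% DMSO as baseline; microscopy-based cytotoxicity annotated yes/no alongside data.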
# [2] = read-out: Cytochrome P450 2C9 (Homo sapiens) (UniProt P11712); assay: CLD_CYP2C9_48hr: CellzDirect (CLD) Gene Expression Assay for xenobiotic metabolism (CYP2C9) at 48 hours (AID 2283701; active = hit-call score of the fitted dose curve at least 0.9, where 1 is the maximum; inactive = score below 0.9)
# In short: (§1)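 mRNA level measured by quantitative nuclease protection (S1 digestion, chemiluminescent detection) in lysates of human primary hepatocytes exposed 48 h with daily re-dosing. Induction fitted positively versus 0.2% DMSO; morphology-based cytotoxicity flagged yes/no.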
# [3] = read-out: xenobiotic metabolism (CYP1A2), CYP1A2 (gene 1544); assay: CLD_CYP1A2_48hr: CellzDirect (CLD) Gene Expression Assay for xenobiotic metabolism (CYP1A2) at 48 hours (AID 2283703)
# In short: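 Cytotoxicity was flagged yes/no from morphology, while CYP1A2 transcript induction was detected by qNPA chemiluminescence after a 48-hour exposure. Human primary hepatocyte cultures from separate donors received fresh dosing solutions daily over two days, with 0.2% DMSO as vehicle and baseline.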
# [4] = read-out: Broad substrate specificity ATP-binding cassette transporter ABCG2 (Homo sapiens) (UniProt Q9UNQ0); assay: CLD_ABCG2_48hr: CellzDirect (CLD) Gene Expression Assay for ABC Transporter (ABCG2) at 48 hours (AID 2283704);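 as to AC50: potency for induction of ABCG2 mRNA above the DMSO baseline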
# In short: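 ABCG2 transcript measured at 48 h by quantitative nuclease protection (chemiluminescent) and fitted for increase relative to 0.2% DMSO. Hepatocyte cultures from separate donors got fresh compound daily over two days; morphology annotated cytotoxicity.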
# [5] = read-out: xenobiotic metabolism (CYP1A1), CYP1A1 (gene 1543); assay: CLD_CYP1A1_48hr: CellzDirect (CLD) Gene Expression Assay for xenobiotic metabolism (CYP1A1) at 48 hours (AID 2283705)
# In short: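 CYP1A1 transcript measured by quantitative nuclease protection (chemiluminescent) 48 h after two daily treatments of human hepatocyte cultures, versus 0.2% DMSO. Morphology-based cytotoxicity flags accompany data; two donor preparations used.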
# [6] = read-out: Glyceraldehyde-3-phosphate dehydrogenase (Homo sapiens) (UniProt P04406); assay: CLD_GAPDH_48hr: CellzDirect (CLD) Gene Expression Assay for Baseline Control (Glyceraldehyde 3-phosphate dehydrogenase) at 48 hours (AID 2283706);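 also: active means higher GAPDH mRNA than DMSO vehicle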
# In short: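 GAPDH baseline-control readout: qNPA chemiluminescent mRNA quantitation in human liver primary cells 48 h after daily dosing on two consecutive days, vehicle 0.2% DMSO; gain of signal fitted against DMSO, cytotoxicity flagged by phase-contrast morphology.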
# [7] = read-out: xenobiotic metabolism (CYP2C9), CYP2C9 (gene 1559); assay: CLD_CYP2C9_48hr: CellzDirect (CLD) Gene Expression Assay for xenobiotic metabolism (CYP1A2) at 48 hours (AID 2283701)
# In short: as §1
# [8] = read-out: Cytochrome P450 2B6 (Homo sapiens) (UniProt P20813); assay: CLD_CYP2B6_48hr: CellzDirect (CLD) Gene Expression Assay for xenobiotic metabolism (CYP2B6) at 48 hours (AID 2283699);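 also: actives raise transcript level above DMSO so potency reflects induction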
# In short: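 CYP2B6 transcript induction, read by quantitative nuclease protection (S1 digestion, chemiluminescent detection) 48 h after dosing, is fitted upward against 0.2% DMSO. Cultured human liver primary cells, two donor preparations, received fresh chemical daily over multiple concentrations.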
# Sequence of Glyceraldehyde-3-phosphate dehydrogenase (Homo sapiens) (P04406 whole entry, looked up): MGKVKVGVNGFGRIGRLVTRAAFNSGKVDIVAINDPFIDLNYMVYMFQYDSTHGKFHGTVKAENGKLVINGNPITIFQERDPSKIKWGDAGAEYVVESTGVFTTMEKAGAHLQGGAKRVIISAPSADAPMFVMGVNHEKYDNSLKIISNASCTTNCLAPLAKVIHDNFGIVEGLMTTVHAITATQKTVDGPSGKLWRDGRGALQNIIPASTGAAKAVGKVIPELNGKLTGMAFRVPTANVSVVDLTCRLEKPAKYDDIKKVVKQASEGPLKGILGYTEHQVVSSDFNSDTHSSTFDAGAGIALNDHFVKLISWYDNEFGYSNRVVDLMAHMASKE
# Sequence of Broad substrate specificity ATP-binding cassette transporter ABCG2 (Homo sapiens) (Q9UNQ0 whole entry, looked up): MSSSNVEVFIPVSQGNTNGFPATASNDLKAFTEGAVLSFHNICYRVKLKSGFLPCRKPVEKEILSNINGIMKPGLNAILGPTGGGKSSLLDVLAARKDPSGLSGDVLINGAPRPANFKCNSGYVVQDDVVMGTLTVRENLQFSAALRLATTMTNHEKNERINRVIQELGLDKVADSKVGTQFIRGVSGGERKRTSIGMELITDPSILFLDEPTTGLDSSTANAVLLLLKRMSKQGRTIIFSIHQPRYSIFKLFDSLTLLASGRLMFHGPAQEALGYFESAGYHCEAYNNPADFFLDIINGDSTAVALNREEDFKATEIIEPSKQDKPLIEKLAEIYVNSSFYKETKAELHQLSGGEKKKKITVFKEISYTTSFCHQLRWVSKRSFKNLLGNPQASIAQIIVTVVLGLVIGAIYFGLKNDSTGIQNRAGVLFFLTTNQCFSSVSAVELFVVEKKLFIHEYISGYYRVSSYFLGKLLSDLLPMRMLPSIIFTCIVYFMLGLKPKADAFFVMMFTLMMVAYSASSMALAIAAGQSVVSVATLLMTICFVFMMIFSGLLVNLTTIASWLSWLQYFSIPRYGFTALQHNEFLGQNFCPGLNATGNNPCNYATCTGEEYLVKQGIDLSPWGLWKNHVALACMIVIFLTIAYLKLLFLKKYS
# Sequence of Cytochrome P450 3A4 (Homo sapiens) (P08684 whole entry, looked up): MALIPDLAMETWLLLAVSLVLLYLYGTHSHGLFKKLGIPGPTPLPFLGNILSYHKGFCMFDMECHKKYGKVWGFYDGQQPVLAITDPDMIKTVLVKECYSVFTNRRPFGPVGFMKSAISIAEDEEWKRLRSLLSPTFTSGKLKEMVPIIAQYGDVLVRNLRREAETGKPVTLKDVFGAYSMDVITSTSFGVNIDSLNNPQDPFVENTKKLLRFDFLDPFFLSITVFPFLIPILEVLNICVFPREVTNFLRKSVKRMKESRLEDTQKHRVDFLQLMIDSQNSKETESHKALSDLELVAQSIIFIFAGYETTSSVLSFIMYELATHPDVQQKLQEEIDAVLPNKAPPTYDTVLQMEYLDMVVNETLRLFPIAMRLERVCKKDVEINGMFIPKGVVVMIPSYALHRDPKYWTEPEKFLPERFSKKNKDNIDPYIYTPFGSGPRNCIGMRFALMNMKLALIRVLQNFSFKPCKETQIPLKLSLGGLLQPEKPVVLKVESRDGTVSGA
structure (smiles),measurement,setting,value
CCc1cccc(CC)c1N(COC)C(=O)CCl,outcome,[1],inactive
same,outcome,[2],inactive
same,outcome,[3],inactive
same,outcome,[4],inactive
same,AC50,[5],1.89 µM (active)
C[Si](Cn1cncn1)(c1ccc(F)cc1)c1ccc(F)cc1,AC50,[1],0.536 µM (active)
same,AC50,[3],1.89 µM (active)
same,AC50,[4],31.6 µM (active)
same,AC50,[5],0.727 µM (active)
COc1ccc(C(=CC(=O)N2CCOCC2)c2ccc(Cl)cc2)cc1OC,AC50,[1],1.9 µM (active)
same,outcome,[2],inactive
same,AC50,[4],32 µM (active)
same,AC50,[5],4.77 µM (active)
CCC(CC)Nc1c([N+](=O)[O-])cc(C)c(C)c1[N+](=O)[O-],AC50,[1],20 µM (active)
same,AC50,[3],9.85 µM (active)
same,outcome,[5],inactive
same,outcome,[6],inactive
CC1(C(=O)Nc2ccc(O)c(Cl)c2Cl)CCCCC1,outcome,[4],inactive
same,outcome,[6],inactive
CCNc1nc(Cl)nc(NC(C)(C)C#N)n1,AC50,[1],20 µM (active)
same,AC50,[7],0.0364 µM (active)
same,outcome,[3],inactive
same,outcome,[5],inactive
S=C1NCCN1,outcome,[4],inactive
same,outcome,[6],inactive
CN1COCN(Cc2cnc(Cl)s2)C1=N[N+](=O)[O-],outcome,[1],inactive
same,outcome,[8],inactive
same,outcome,[2],inactive
same,outcome,[3],inactive
same,outcome,[4],inactive
same,outcome,[5],inactive
same,outcome,[6],inactive
CCOP(=S)(OCC)SCCSCC,AC50,[1],20 µM (active)
same,AC50,[8],1.68 µM (active)
same,outcome,[2],inactive
same,AC50,[3],7.27 µM (active)
same,AC50,[5],20 µM (active)
